From PubChem BioAssay (NCATS)
Results filed as inconclusive are left out. Entries that show only a call come without a potency. Calls of active or inactive are those of the source. The call rests on the fitted dose curve; in most records, active means well fitted curve in the direction sought with a large enough effect; inconclusive means small, poorly fitted or top-dose-only effect, or another doubt; inactive means no such curve, though single readings can be large; an effect the other way counts as inactive or inconclusive.

Test system: not listed separately
Experiment: qHTS of pediatric cancer cell lines to identify multiple opportunities for drug repurposing: Confirmatory screen for control Hh wild type fibroblast cells (AID 1347121); further: nearly all actives have a fitted effect of over 70% in size
Conditions: viability qHTS; series mostly up to 45.9 µM
Method in brief: (§1)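 Cells (500-1,000/well) rested 5 h, then received compounds for 48 h; metabolically active cells were measured by CellTiter-Glo luminescence. Final concentrations spanned up to 46 µM (MIPE, 11-point) or 0.59 nM-46 µM (NPC, 8-point) in primary screens, 11-point in follow-ups.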

Compound	outcome
CC(=O)[C@@]1(O)CC[C@H]2[C@@H]3C[C@H](C)C4=CC(=O)C=C[C@]4(C)[C@@]3(F)[C@@H](O)C[C@@]21C	inactive
O=C(Cn1ccnc1[N+](=O)[O-])NCc1ccccc1	inactive
COc1cc(C(=O)NCCCCCC(=O)O)cc(OC)c1OC	inactive

Test system: not listed separately
Experiment: qHTS of pediatric cancer cell lines to identify multiple opportunities for drug repurposing: Confirmatory screen for U-2 OS cells (AID 1347122); further: nearly all actives have a fitted effect of over 65% in size
Conditions: U-2 OS osteosarcoma cell viability; series mostly up to 45.9 µM
Method in brief: as §1

Compound	outcome
CC(=O)[C@@]1(O)CC[C@H]2[C@@H]3C[C@H](C)C4=CC(=O)C=C[C@]4(C)[C@@]3(F)[C@@H](O)C[C@@]21C	inactive
O=C(Cn1ccnc1[N+](=O)[O-])NCc1ccccc1	inactive
COc1cc(C(=O)NCCCCCC(=O)O)cc(OC)c1OC	inactive
CC(=O)OCC(=O)[C@@]1(O)CC[C@H]2[C@@H]3CCC4=CC(=O)C=C[C@]4(C)[C@@]3(F)[C@@H](O)C[C@@]21C	inactive

Test system: not listed separately
Experiment: qHTS of pediatric cancer cell lines to identify multiple opportunities for drug repurposing: Confirmatory screen for Rh41 cells (AID 1347123);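 further: 48 h compound exposure; nearly all actives have a fitted effect of over 60% in size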; further: potency means the concentration at half of the fitted maximal effect
Conditions: Rh41 rhabdomyosarcoma cells, viability/cytotoxicity qHTS; series mostly up to 45.9 µM
Method in brief: as §1

Compound	Potency
O=C(Cn1ccnc1[N+](=O)[O-])NCc1ccccc1	inactive
COc1cc(C(=O)NCCCCCC(=O)O)cc(OC)c1OC	inactive
CC(=O)OCC(=O)[C@@]1(O)CC[C@H]2[C@@H]3CCC4=CC(=O)C=C[C@]4(C)[C@@]3(F)[C@@H](O)C[C@@]21C	11.7 µM (active)

Test system: not listed separately
Experiment: qHTS of pediatric cancer cell lines to identify multiple opportunities for drug repurposing: Confirmatory screen for RD cells (AID 1347124);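 further: cells exposed to compound for 48 h before viability readout; nearly all actives have a fitted effect of over 65% in size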; further: potency means the concentration at half of the fitted maximal effect
Conditions: RD rhabdomyosarcoma cell viability; series mostly up to 45.9 µM
Method in brief: as §1

Compound	Potency
CC(=O)[C@@]1(O)CC[C@H]2[C@@H]3C[C@H](C)C4=CC(=O)C=C[C@]4(C)[C@@]3(F)[C@@H](O)C[C@@]21C	inactive
O=C(Cn1ccnc1[N+](=O)[O-])NCc1ccccc1	inactive
COc1cc(C(=O)NCCCCCC(=O)O)cc(OC)c1OC	inactive
CC(=O)OCC(=O)[C@@]1(O)CC[C@H]2[C@@H]3CCC4=CC(=O)C=C[C@]4(C)[C@@]3(F)[C@@H](O)C[C@@]21C	20.8 µM (active)

Test system: not listed separately
Experiment: qHTS of pediatric cancer cell lines to identify multiple opportunities for drug repurposing: Confirmatory screen for Rh18 cells (AID 1347125); further: nearly all actives have a fitted effect of over 55% in size; further: potency means the concentration at half of the fitted maximal effect
Conditions: Rh18 rhabdomyosarcoma cells, viability; series mostly up to 45.9 µM
Method in brief: as §1

Compound	Potency
CC(=O)[C@@]1(O)CC[C@H]2[C@@H]3C[C@H](C)C4=CC(=O)C=C[C@]4(C)[C@@]3(F)[C@@H](O)C[C@@]21C	inactive
O=C(Cn1ccnc1[N+](=O)[O-])NCc1ccccc1	inactive
COc1cc(C(=O)NCCCCCC(=O)O)cc(OC)c1OC	inactive
CC(=O)OCC(=O)[C@@]1(O)CC[C@H]2[C@@H]3CCC4=CC(=O)C=C[C@]4(C)[C@@]3(F)[C@@H](O)C[C@@]21C	18.5 µM (active)

Test system: not listed separately
Experiment: qHTS of pediatric cancer cell lines to identify multiple opportunities for drug repurposing: Confirmatory screen for Rh30 cells (AID 1347126); further: nearly all actives have a fitted effect of over 55% in size; further: potency means the concentration at half of the fitted maximal effect
Conditions: Rh30 rhabdomyosarcoma cell viability; series mostly up to 45.9 µM
Method in brief: as §1

Compound	Potency
CC(=O)[C@@]1(O)CC[C@H]2[C@@H]3C[C@H](C)C4=CC(=O)C=C[C@]4(C)[C@@]3(F)[C@@H](O)C[C@@]21C	inactive
COc1cc(C(=O)NCCCCCC(=O)O)cc(OC)c1OC	inactive
CC(=O)OCC(=O)[C@@]1(O)CC[C@H]2[C@@H]3CCC4=CC(=O)C=C[C@]4(C)[C@@]3(F)[C@@H](O)C[C@@]21C	13.1 µM (active)

Test system: not listed separately
Experiment: qHTS of pediatric cancer cell lines to identify multiple opportunities for drug repurposing: Confirmatory screen for OHS-50 cells (AID 1347128);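 further: compound exposure lasted 48 h at 37 degrees C; nearly all actives have a fitted effect of over 55% in size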; further: potency means the concentration at half of the fitted maximal effect
Conditions: OHS-50 osteosarcoma cells viability; series mostly up to 45.9 µM
Method in brief: as §1

Compound	Potency
CC(=O)[C@@]1(O)CC[C@H]2[C@@H]3C[C@H](C)C4=CC(=O)C=C[C@]4(C)[C@@]3(F)[C@@H](O)C[C@@]21C	inactive
COc1cc(C(=O)NCCCCCC(=O)O)cc(OC)c1OC	inactive
CC(=O)OCC(=O)[C@@]1(O)CC[C@H]2[C@@H]3CCC4=CC(=O)C=C[C@]4(C)[C@@]3(F)[C@@H](O)C[C@@]21C	16.5 µM (active)

Test system: not listed separately
Experiment: qHTS of pediatric cancer cell lines to identify multiple opportunities for drug repurposing: Confirmatory screen for SK-N-SH cells (AID 1347129);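 further: cells exposed to compound for 48 h before viability read; nearly all actives have a fitted effect of over 60% in size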
Conditions: SK-N-SH neuroblastoma cell viability; series mostly up to 46.1 µM
Method in brief: as §1

Compound	outcome
O=C(Cn1ccnc1[N+](=O)[O-])NCc1ccccc1	inactive
COc1cc(C(=O)NCCCCCC(=O)O)cc(OC)c1OC	inactive
CC(=O)OCC(=O)[C@@]1(O)CC[C@H]2[C@@H]3CCC4=CC(=O)C=C[C@]4(C)[C@@]3(F)[C@@H](O)C[C@@]21C	inactive

Molecular target: Furin (Homo sapiens) (UniProt P09958)
Sequence (P09958 whole entry, looked up): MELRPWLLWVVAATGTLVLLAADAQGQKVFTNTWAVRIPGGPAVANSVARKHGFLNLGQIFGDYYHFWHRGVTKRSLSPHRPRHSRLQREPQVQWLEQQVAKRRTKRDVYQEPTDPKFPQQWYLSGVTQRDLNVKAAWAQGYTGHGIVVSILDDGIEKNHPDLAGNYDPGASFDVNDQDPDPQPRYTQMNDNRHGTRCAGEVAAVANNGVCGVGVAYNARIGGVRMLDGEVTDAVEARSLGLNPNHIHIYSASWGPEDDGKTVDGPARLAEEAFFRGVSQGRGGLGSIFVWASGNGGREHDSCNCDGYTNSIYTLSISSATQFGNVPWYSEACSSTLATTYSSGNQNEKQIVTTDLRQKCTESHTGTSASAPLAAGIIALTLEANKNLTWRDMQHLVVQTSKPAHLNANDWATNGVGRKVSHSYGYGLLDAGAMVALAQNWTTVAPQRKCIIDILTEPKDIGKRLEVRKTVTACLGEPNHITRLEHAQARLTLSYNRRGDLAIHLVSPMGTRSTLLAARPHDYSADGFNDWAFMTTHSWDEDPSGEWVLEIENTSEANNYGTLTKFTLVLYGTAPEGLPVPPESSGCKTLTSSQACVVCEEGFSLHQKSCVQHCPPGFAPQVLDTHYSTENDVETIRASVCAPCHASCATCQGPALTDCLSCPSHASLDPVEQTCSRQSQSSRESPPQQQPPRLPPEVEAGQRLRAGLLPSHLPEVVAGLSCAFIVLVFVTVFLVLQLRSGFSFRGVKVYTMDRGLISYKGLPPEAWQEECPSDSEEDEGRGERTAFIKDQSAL
Experiment: Furin counterscreen qHTS for Zika virus inhibitors (AID 1347149); further: nearly all actives have a fitted effect of over 70% in size; further: potency means the concentration at half of the fitted maximal effect
Conditions: furin enzymatic counterscreen, fluorogenic substrate; series mostly up to 114 µM
Method in brief: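 Counterscreen measures cleavage of 2 microM BOC-RVRR-AMC, below its ~15 microM Km, by 5 nM full-length human furin at pH 7.0 after a 15-min compound preincubation. Inhibition derives from the 15-min fluorescence increase at 37C.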

Compound	Potency
COc1ccccc1Oc1c(NS(=O)(=O)c2ccc(C(C)(C)C)cc2)nc(-c2ncccn2)nc1OCCO	inactive
CN1C[C@@H]2C[C@H]1CN2c1cc2c(cc1F)c(=O)c(C(=O)O)cn2C1CC1	9.41 µM (active)
O=C(O)[C@@H]1[C@H]2C[C@H]3c4[nH]c5ccccc5c4CCN3C[C@@H]2CC[C@@H]1O	21.5 µM (active)

Test system: Zika virus NS2B-NS3 protease (unlinked complex)
Experiment: Confirmatory screen GU AMC qHTS for Zika virus inhibitors (AID 1347153); further: nearly all actives have a fitted effect of over 70% in size
Conditions: Recombinant NS2B-NS3 protease, AMC substrate fluorescence; series mostly up to 57.1 µM
Method in brief: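 Unlinked NS2B-NS3 complex (25 nM) in 10 mM Tris-HCl pH 8.0, 0.01% Tween 20 preincubated 15 min with compound, then 10 microM Bz-Nle-KRR-AMC (Km 18.3 µM). Fluorescence change over 15 min, normalized, Hill-fitted.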

Compound	Potency
O=C(O)Cn1c(C(=O)Nc2nc(-c3ccccc3Cl)cs2)cc2ccccc21	24.1 µM (active)
CN1C[C@@H]2C[C@H]1CN2c1cc2c(cc1F)c(=O)c(C(=O)O)cn2C1CC1	16.7 µM (active)
O=C(O)[C@@H]1[C@H]2C[C@H]3c4[nH]c5ccccc5c4CCN3C[C@@H]2CC[C@@H]1O	inactive

Test system: Zika virus NS2B-NS3 protease
Experiment: Primary screen GU AMC qHTS for Zika virus inhibitors (AID 1347154); further: nearly all actives have a fitted effect of over 70% in size; further: potency means the concentration at half of the fitted maximal effect
Conditions: Zika NS2B-NS3 unlinked protease, AMC fluorogenic substrate; series mostly up to 54.1 µM
Method in brief: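 Fluorogenic AMC-substrate cleavage by noncovalent NS2B-NS3 protease complex (25 nM, pH 8.0 Tris buffer with Tween 20) followed for 15 minutes at room temperature (~20% conversion). Percent inhibition from ex340/em450 signal change, fitted by 4-parameter Hill equation.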

Compound	Potency
O=c1[nH]c2cc(C(F)(F)F)c(N3CCOCC3)cc2n(CP(=O)(O)O)c1=O	inactive
CCCCCCCCCCCCCCCCCCO	inactive
CC1CCN(CCCC(=O)c2ccc(F)cc2)CC1	inactive
O=C(O)CNC(=O)c1ccccc1I	inactive
Cc1c(Cn2ccnc2)c2ccccc2n1CCC(=O)O	inactive
CC(=O)[C@@]1(O)CC[C@H]2[C@@H]3C[C@H](C)C4=CC(=O)C=C[C@]4(C)[C@@]3(F)[C@@H](O)C[C@@]21C	inactive
Cc1ccc2c(c1)c1c3n2CCNC3CCC1 (stereo not drawn)	inactive
Cc1c(N(C)C)c(=O)n(-c2ccccc2)n1C	inactive
O=C(O)c1ccc[n+]([O-])c1	inactive
Cc1cc(OI)c(C(C)C)cc1-c1cc(C(C)C)c(OI)cc1C	inactive
Cc1ccsc1C(=CCCN1CCC[C@@H](C(=O)O)C1)c1sccc1C	inactive
COc1ccccc1Oc1c(NS(=O)(=O)c2ccc(C(C)(C)C)cc2)nc(-c2ncccn2)nc1OCCO	inactive
CCCCC1(COC(=O)CCC(=O)O)C(=O)N(c2ccccc2)N(c2ccccc2)C1=O	inactive
CCN[C@H]1CN(CCCOC)S(=O)(=O)c2sc(S(N)(=O)=O)cc21	inactive
O=c1[nH]cnc2nc[nH]c12	inactive
O=C(Cn1ccnc1[N+](=O)[O-])NCc1ccccc1	inactive
Cc1cccc(C)c1NC(=O)CC12CCCN1CCC2	inactive
CCCCCOC(=O)Nc1nc(=O)n([C@@H]2O[C@H](C)[C@@H](O)[C@H]2O)cc1F	inactive

Compound	Potency
OCC(O)CS (stereo not drawn)	inactive
CCOC(N)=O	inactive
CCCCCCCC(=O)OCC(COC(=O)CCCCCCC)OC(=O)CCCCCCC	inactive
Cc1ccccc1N=Nc1ccc(N=Nc2c(O)ccc3ccccc23)c(C)c1	inactive
CCCCCC(N)=O	inactive
COc1cc(C(=O)NCCCCCC(=O)O)cc(OC)c1OC	inactive
C[C@@H]1CCC[C@H](C)N1	inactive
COc1ccc(O)cc1	inactive
NC(=O)c1ccc([N+](=O)[O-])cc1Cl	inactive
Cc1ccc(C(C)C)c(O)c1	inactive
CN1C[C@@H]2C[C@H]1CN2c1cc2c(cc1F)c(=O)c(C(=O)O)cn2C1CC1	8.82 µM (active)
CCc1nnc(NS(=O)(=O)c2ccc(N)cc2)s1	inactive
O=C(O)Cc1ccc(CCNS(=O)(=O)c2ccc(Cl)cc2)cc1	inactive
CC1(C)S[C@@H]2[C@H](N=CN3CCCCCC3)C(=O)N2[C@H]1C(=O)O	inactive
COC(=O)N/N=C/c1c[n+]([O-])c2ccccc2[n+]1[O-]	inactive
CC(=O)OCC(=O)[C@@]1(O)CC[C@H]2[C@@H]3CCC4=CC(=O)C=C[C@]4(C)[C@@]3(F)[C@@H](O)C[C@@]21C	inactive
C[C@@H](N)C(=O)O	inactive
